# Assay outcomes: PubChem BioAssay, several laboratories
# This is a sample that favours compounds with a hit; in the whole collection about 7.2% have one here.
# VLA-4 inh = inhibition in a human VLA-4 binding assay; VLA-4 expressing cells, ligand binding flow cytometry; inhibition, % (about 7 µM as worked out from the volumes in the protocol); 330,000 tested, 0.2% active; AID 2557; in the data active means inhibition above about 50%
# Target sequence (P13612 whole entry, looked up): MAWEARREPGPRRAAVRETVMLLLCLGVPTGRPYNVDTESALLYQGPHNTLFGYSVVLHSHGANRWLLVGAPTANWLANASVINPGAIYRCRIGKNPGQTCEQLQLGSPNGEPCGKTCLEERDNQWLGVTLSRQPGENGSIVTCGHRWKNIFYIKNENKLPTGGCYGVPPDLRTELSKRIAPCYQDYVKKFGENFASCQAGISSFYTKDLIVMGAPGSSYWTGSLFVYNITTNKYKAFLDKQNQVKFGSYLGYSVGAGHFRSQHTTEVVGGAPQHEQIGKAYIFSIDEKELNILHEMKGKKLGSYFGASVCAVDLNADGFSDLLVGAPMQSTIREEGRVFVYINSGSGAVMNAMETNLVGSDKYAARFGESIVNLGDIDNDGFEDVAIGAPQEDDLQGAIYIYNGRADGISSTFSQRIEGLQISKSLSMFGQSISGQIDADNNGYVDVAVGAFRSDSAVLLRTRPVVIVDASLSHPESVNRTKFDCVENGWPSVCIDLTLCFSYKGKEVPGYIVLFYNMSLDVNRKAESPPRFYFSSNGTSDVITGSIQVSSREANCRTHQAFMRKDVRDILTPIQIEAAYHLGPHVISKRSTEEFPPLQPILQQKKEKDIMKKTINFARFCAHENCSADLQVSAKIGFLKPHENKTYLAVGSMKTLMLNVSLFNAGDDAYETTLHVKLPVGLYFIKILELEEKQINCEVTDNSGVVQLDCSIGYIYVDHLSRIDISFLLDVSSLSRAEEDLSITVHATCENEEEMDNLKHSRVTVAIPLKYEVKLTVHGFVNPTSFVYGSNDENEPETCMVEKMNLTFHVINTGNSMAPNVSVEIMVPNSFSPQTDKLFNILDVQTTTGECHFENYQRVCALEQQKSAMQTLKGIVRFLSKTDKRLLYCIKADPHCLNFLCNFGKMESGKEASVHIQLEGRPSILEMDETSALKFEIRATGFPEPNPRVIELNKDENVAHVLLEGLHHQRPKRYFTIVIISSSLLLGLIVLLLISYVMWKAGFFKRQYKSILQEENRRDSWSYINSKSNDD
# ALR inh = human ALR oxidase inhibition via reduced H2O2 | P55789 | 290,000 tested, 3.8% active | inhibition, % (no concentration beside the values) | purified ALR, DTT oxidation, H2O2 HRP-luminol luminescence;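 active means mean replicate inhibition above about 79%, with every replicate also reaching it, limit read from the data; inconclusive means only one of the two criteria met; inactive means mean below limit and not every replicate reaching it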
# Bfl-1 A1 inh = inhibitors of the anti-apoptotic protein A1, read as caspase activation. AID 2462. MEF A1-2A-BIM cells, Caspase-Glo 3/7 luminescence, 3 h; percent of clofoctol response, vehicle zero. caspase activation, % (concentration not given with the values). 330,000 tested, 0.066% active;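 active means over half of replicate activation scores above 10%, or exactly half above 10 with the replicate mean above 10; inconclusive means replicate mean below 10 yet half the replicates above 10; inactive means over half of replicates below 10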
# AHR act = activates the human aryl hydrocarbon receptor; activation, % at 5 µM; 320,000 tested, 2.5% active; AHR-responsive luciferase reporter cells, luminescence; in the data active means activation above about 47%;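 further: 0% = vehicle wells and 100% = reference agonist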
# SUMO Mot1 rescue = inhibitors of SUMOylation pathway: yeast Mot1-301 growth rescue; S. cerevisiae Mot1-301 growth rescue, ATP luminescence, 38.5C; percent above DMSO median, 100 means doubled; 320,000 tested, 1% active; growth rescue, % at 18.8 µM;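 active means every valid replicate shows activation above 250% relative to neutral control wells; inactive means the rest, any valid replicate at or below 250%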;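 further: OY570 slx delta 5 strain wells were the positive control but not used for scaling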
# Efflux pump inh = antifungal efflux pump inhibition, Nile Red retention; S. cerevisiae Candida pump triplex; inhibition, % at 10 µM; 330,000 tested, 0.44% active;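 active means plate passing quality check with inhibition over a set limit, or well fluorescence over plate mean plus 4 SD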;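 further: Nile Red retained in pooled yeast measured as flow cytometry median fluorescence; 0% = buffer negative control and 100% = Enniatin B positive control; higher means more Nile Red kept so more efflux inhibition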
# The depositor's hits bear a star; ? = inconclusive; / = not tested or not shown.
SMILES,VLA-4 inh,ALR inh,Bfl-1 A1 inh,AHR act,SUMO Mot1 rescue,Efflux pump inh
Cc1ccc(Nc2nc(-c3cccnc3)nc3ccccc23)cc1,5,/,1,-8,-9,0
Cc1ccc(-c2cc(-c3ccccc3Cl)[nH]n2)c(O)c1,12,9,-1,86*,54,0
COc1ccccc1NC(=O)c1cc(Br)ccc1Cl,3,/,1,65*,20,0
[O-]/C(=C(\C(=S)NCCN1CCOCC1)[n+]1ccccc1)c1ccc(Cl)s1,21,-11,1,1,9,0
COc1ccc(CCNC(=O)CN2C(=O)COc3ccc(S(=O)(=O)N4CCOCC4)cc32)c(OC)c1,-4,2,1,-1,145,0
O=C(NCc1cccnc1)c1ccc(-c2cc3ccccc3oc2=O)cc1,-4,-12,-4,1,2,0
Cc1cc(NC(=O)Nc2cccc(C)c2C)no1,20,99*,-1,52*,-2,0
COc1ccc(NC(=O)Nc2cc(C)ccc2OC)cc1,8,-6,-7,3,-9,0
COCC(C)OC(=O)/C(C#N)=C\c1coc2ccc(C)cc2c1=O (centres undefined),-29,96*,0,-1,12,0
CCOc1cccc(-c2cc(C(=O)NN)[nH]n2)c1,-5,79*,1,32,10,0
CCc1nc(N2CCCCC2C)c2oc3ccccc3c2n1 (centres undefined),-2,4,0,48*,-10,0
COc1ccc(CC(=O)Nc2sc3c(c2C(N)=O)CCCC3)cc1,21,-4,0,0,-19,0
CCCCCCCCNc1nc(Cl)nc(NCCN2CCOCC2)n1,0,-1,0,-1,2,0
Cn1ncc(Cl)c1C(=O)NCc1ccc2c(c1)OCO2,-5,-21,1,49*,132,0
COc1nc(Oc2ccc(/C=N/O)cc2)nc(N(C)C)n1,6,99*,0,0,-5,0
O=C(Nc1nc2cc3c(cc2s1)OCO3)C1CC1,-3,/,-2,57*,49,0
COC(=O)c1cc(C(=O)OCC(=O)NC2CCCC2)cc([N+](=O)[O-])c1,10,/,-1,1,16,0
COc1cccc(Oc2cn[nH]c2-c2ccc(O)cc2O)c1,-6,80*,-1,36,-16,0
CCC(=O)Nc1nc(C)c(-c2csc(Nc3ccccn3)n2)s1,-3,/,-2,24,17,0
CC(C)C(=O)NCCc1nc(-c2ccccc2Cl)no1,-12,-5,0,3,-13,0
CCN(CC)CCn1c2c(c(SCC(=O)Nc3nc(C)cs3)nc1=O)CCC2,-2,99*,0,1,-1,0
COc1ccc2cc3cc(C(=O)NCc4ccc5c(c4)OCO5)oc3nc2c1,-2,-29,1,-12,53,0
Cc1sc(N/N=C/c2cccs2)nc1-c1ccccc1,8,-1,0,78*,112,0
COc1ccc(C(CNC(=O)COc2ccc(Cl)cc2C)N2CCCCC2)cc1 (centres undefined),-3,-6,0,0,3,0
CC(C)(C)NC(=O)CSCc1ccc(Br)cc1,23,/,0,-2,-3,0
SMILES,VLA-4 inh,ALR inh,Bfl-1 A1 inh,AHR act,SUMO Mot1 rescue,Efflux pump inh
Cc1cccc(NC(=S)NN2CCOCC2)c1C,11,3,0,1,-3,0
CN1CCN(C(=O)CCNC(=O)Cn2ccc3ccccc3c2=O)CC1,0,-11,2,-5,0,0
COc1ccccc1N1CCN(C(=O)C2CCN(C(=O)c3ccc(C(C)(C)C)cc3)CC2)CC1,19,-3,1,4,-1,0
Cc1ccc2c(c1)c1c3n2CCN(C=O)C3CCC1 (centres undefined),14,-6,1,53*,1,0
COc1ccc(-c2cc(=O)[nH][nH]2)cc1,-3,56,1,1,-3,0
CCOc1cc(CNc2ccc(OC)cc2)cc(Br)c1OCC(=O)NC(C)(C)C,36,8,1,1,-14,0
